Experiment [1] in a line: ATG_CRE_CIS: Attagene CIS-FACTORIAL HepG2 Assay for human cAMP Responsive Element (CRE) binding protein 3 (AID 2282926). To be noted: HepG2 CRE cis-reporter, Attagene multiplexed mRNA; actives raise or lower the signal. In short, it runs like this: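 Assay format: transient reporter transfection of HepG2, 24 h treatment, total RNA isolation with DNase I step. Reporter abundance read by fluorescence after PCR and capillary separation; DMSO-normalised gain or loss fitting.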

The target in experiment [2] is CCAAT/enhancer-binding protein beta (Homo sapiens) (UniProt P17676). Nature of the experiment: ATG_C_EBP_CIS: Attagene CIS-FACTORIAL HepG2 Assay for human CCAAT/Enhancer Binding Protein (C/EBP) beta (AID 2282927). To be noted: HepG2 Attagene cis-factorial transcription factor reporter; actives raise or lower the signal. In short, it runs like this: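 Endogenous C/EBPb-driven reporter transcripts measured in transfected human HepG2 cells at 24 h via RT-PCR and capillary electrophoresis of labelled fragments. Activity fitted in both directions relative to DMSO baseline.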
Chain of CCAAT/enhancer-binding protein beta (Homo sapiens) (P17676 whole entry, looked up, the tested form may be a part): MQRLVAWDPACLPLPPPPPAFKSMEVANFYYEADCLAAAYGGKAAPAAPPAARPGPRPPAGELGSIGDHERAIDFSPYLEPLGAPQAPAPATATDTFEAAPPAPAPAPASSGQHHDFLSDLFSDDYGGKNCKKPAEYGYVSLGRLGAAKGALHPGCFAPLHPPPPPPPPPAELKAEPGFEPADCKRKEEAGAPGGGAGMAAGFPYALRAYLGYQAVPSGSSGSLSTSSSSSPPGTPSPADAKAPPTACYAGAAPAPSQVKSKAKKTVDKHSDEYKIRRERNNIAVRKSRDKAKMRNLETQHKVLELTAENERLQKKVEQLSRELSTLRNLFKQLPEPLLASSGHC

Experiment [3] in a line: ATG_CMV_CIS: Attagene CIS-FACTORIAL HepG2 Assay for human CMV (Internal Marker) (AID 2282928).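 Note: endpoint acts as a background internal control marker rather than a target.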 To be noted: HepG2 CMV promoter reporter, transcription factor profiling; actives raise or lower the signal. In short, it runs like this: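 24 h chemical treatment, HepG2 with transient multi-reporter transfection; RNA → oligo(dT) RT → PCR → 6-FAM extension → HpaI digest → CE fluorescence. Bidirectional fit, DMSO negative control.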

The nature of experiment [4]: ATG_DR4_LXR_CIS: Attagene CIS-FACTORIAL HepG2 Assay for human Liver X Receptor (LXR), DR4 submotif (AID 2282929). Particulars: HepG2 Attagene DR4 cis-reporter, mRNA transcription; actives raise or lower the signal. The essentials: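 HepG2 cells transiently transfected with cis-promoter-driven multiplexed reporter units (DR4 element) were dosed for 24 h. Reporter mRNA was quantified by RT-PCR, fluorescent primer extension, HpaI digestion and capillary electrophoresis; bidirectional fitting versus DMSO baseline.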

Experiment [5] is described as follows: ATG_AP_1_CIS: Attagene CIS-FACTORIAL HepG2 Assay for human Activator Protein 1 (AP-1) (AID 2282931). To be noted: HepG2 Attagene cis-factorial AP-1 reporter mRNA; actives raise or lower the signal. In short, it runs like this:
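HepG2 cells transiently transfected with cis-element-driven multiplex reporter units; 24 h compound exposure. Reporter mRNA quantified by RT-PCR, FAM-labelled fragments resolved by capillary electrophoresis; bidirectional fit versus DMSO baseline.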

A short description of experiment [6]: ATG_AP_2_CIS: Attagene CIS-FACTORIAL HepG2 Assay for human Activator Protein 2 (AP-2) (AID 2282932). To be noted: HepG2 AP-2 cis-reporter, Attagene transcription factor profiling; actives raise or lower the signal. The essentials:
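Transiently transfected HepG2 cells are exposed to chemical for 24 h. Reporter transcripts are then measured as fluorescence following RT-PCR and capillary separation, and gain- or loss-of-signal is fitted relative to DMSO.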

Experiment [7] in a line: ATG_BRE_CIS: Attagene CIS-FACTORIAL HepG2 Assay for human Bone Morphogenetic Protein (BMP) Response Element (BRE) (AID 2282933). To be noted: HepG2 BMP response element reporter, Attagene transcription factor profiling; actives raise or lower the signal. The essentials: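 Read-out: reporter mRNA induction quantified by RT-PCR and capillary electrophoresis after 24 h chemical exposure of transfected HepG2 cells. Endogenous factor activity on the BMP response element; gain or loss fitted against DMSO baseline.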

Experiment [8] has as its target Transcription factor E2F1 (Homo sapiens) (UniProt Q01094). Nature of the experiment: ATG_E2F_CIS: Attagene CIS-FACTORIAL HepG2 Assay for human E2F Transcription Factor 1 (AID 2282935). Particulars: HepG2 Attagene cis-reporter, E2F reporter RNA transcripts; actives raise or lower the signal. In short, it runs like this:
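Fluorescent RT-PCR products, digested with HpaI for 2 h at 37 C, are separated by capillary electrophoresis. Source RNA comes from transfected HepG2 cultures treated for 24 h.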

Experiment [9] is described as follows: ATG_M_61_CIS: Attagene CIS-FACTORIAL HepG2 Assay for M61 Transcription Factor (Internal Marker) (AID 2282937). Particulars: HepG2 Attagene CIS-FACTORIAL M61 internal marker reporter; actives raise or lower the signal. In short, it runs like this: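 HepG2 cells transiently transfected with cis-element-driven multiple reporter transcription units, dosed for 24 h. Reporter mRNA measured by RT-PCR, 6-FAM primer-extension labelling, HpaI digestion and capillary electrophoresis; bidirectional fit versus DMSO baseline.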

The nature of experiment [10]: ATG_EGR_CIS: Attagene CIS-FACTORIAL HepG2 Assay for human Early Growth Response 1 (EGR1) (AID 2282938). To be noted: HepG2 Attagene CIS-FACTORIAL EGR reporter mRNA; actives raise or lower the signal. In short, it runs like this: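 HepG2 cells transiently transfected with cis-promoter-driven multiplexed reporter transcription units; reporter mRNA measured 24 h after compound dosing by RT-PCR, 6-FAM primer extension, HpaI digestion and capillary electrophoresis. Bidirectional fit versus DMSO baseline.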

Experiment [11] is described as follows: ATG_M_19_CIS: Attagene CIS-FACTORIAL HepG2 Assay for M19 Transcription Factor (Internal Marker) (AID 2282939). To be noted: HepG2 Attagene CIS-FACTORIAL M19 internal marker reporter; actives raise or lower the signal. In short, it runs like this:
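Readout: fluorescent reporter-transcript fragments by capillary electrophoresis after RT-PCR. Human HepG2 liver cells carried transfected MRTU constructs reporting endogenous transcription-factor activity; exposure 24 h. Gain or loss of signal fitted relative to DMSO.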

A short description of experiment [12]: ATG_ERE_CIS: Attagene CIS-FACTORIAL HepG2 Assay for Estrogen Response Element (ERE) (AID 2282940). To be noted: HepG2 ERE cis-reporter, Attagene RNA transcript; actives raise or lower the signal. The essentials:
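Readout: reporter mRNA induction by RT-PCR, FAM-labelled primer extension, HpaI digestion and capillary electrophoresis, 24 h after dosing transfected HepG2 cells. Endogenous transcription factors act on cis-element-regulated reporters. Gain or loss fitted against DMSO.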

Experiment [13] in a line: ATG_Ets_CIS: Attagene CIS-FACTORIAL HepG2 Assay for human Erythroblast Transformation Specific (ETS) (AID 2282941). Particulars: HepG2 ETS cis-reporter transcription, actives raise or lower the signal. The essentials: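 Cis-regulated reporter mRNA induction in HepG2 (transient transfection), 24 h exposure, RT-PCR plus capillary electrophoresis detection; DMSO serves as negative control and baseline.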

Experiment [14] has as its target Hepatocyte nuclear factor 3-beta (Homo sapiens) (UniProt Q9Y261). In words: ATG_FoxA2_CIS: Attagene CIS-FACTORIAL HepG2 Assay for human Forkhead box A2 (FOXA2) (AID 2282942). To be noted: HepG2 cis-reporter transcription factor activity, 24 h; actives raise or lower the signal. In short, it runs like this:
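HepG2 cells transiently transfected with multiple cis-regulated reporter transcription units, dosed for 24 h. Reporter mRNA measured by RT-PCR, 6-FAM labelling, HpaI digestion and capillary electrophoresis; bidirectional fitting against DMSO baseline.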

Experiment [15] can be described thus: ATG_FoxO_CIS: Attagene CIS-FACTORIAL HepG2 Assay for human Forkhead box O (FoxO) (AID 2282943). Particulars: HepG2 Attagene cis-reporter, FoxO element, mRNA; actives raise or lower the signal. In short, it runs like this: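 Endogenous transcription factor activity read from multiplexed cis-promoter reporter transcripts in transiently transfected HepG2, 24 h after dosing. Reporter RNA measured via RT-PCR plus capillary electrophoresis of FAM-labeled products; gain or loss relative to DMSO.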

A short description of experiment [16]: ATG_GATA_CIS: Attagene CIS-FACTORIAL HepG2 Assay for human GATA Binding Protein (AID 2282944). Particulars: HepG2 GATA cis-element reporter, Attagene multiplex mRNA; actives raise or lower the signal. In short, it runs like this: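 Read-out: fluorescent reporter mRNA fragments resolved by capillary electrophoresis after RT-PCR. Human liver HepG2 cells carried transiently transfected cis-regulated reporter constructs; chemicals incubated 24 h; gain or loss of signal fitted relative to DMSO.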

Experiment [17] in a line: ATG_GLI_CIS: Attagene CIS-FACTORIAL HepG2 Assay for human Zinc Finger Protein GLI1 (AID 2282945). Particulars: HepG2, Attagene cis-factorial reporter mRNA, GLI element; actives raise or lower the signal. The essentials: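 Bidirectional curve fits relative to DMSO, using reporter mRNA levels from RT-PCR plus capillary electrophoresis. Cells were HepG2 transiently carrying cis-regulated reporter constructs, harvested 24 h after dosing.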

Experiment [18] has as its target Aryl hydrocarbon receptor (Homo sapiens) (UniProt P35869). Nature of the experiment: ATG_Ahr_CIS: Attagene CIS-FACTORIAL HepG2 Assay for human Aryl Hydrocarbon Receptor (Ahr) (AID 2282930). Particulars: HepG2 AhR cis-factorial reporter transcription; actives raise or lower the signal. In short, it runs like this:
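Reporter mRNA levels, quantified by RT-PCR and fluorescent capillary electrophoresis, reflect endogenous AhR transcriptional activity in HepG2 cells carrying transfected cis-promoter reporter constructs. Readout at 24 h post-dose; gain or loss fitted against DMSO baseline.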

The nature of experiment [19]: ATG_E_Box_CIS: Attagene CIS-FACTORIAL HepG2 Assay for human Enhancer Box (E-box) (AID 2282936). To be noted: HepG2 E-box cis-reporter transcription, actives raise or lower the signal. The essentials:
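Fluorescent reporter fragments separated by capillary electrophoresis gave the signal; mRNA came from HepG2 cells transfected with cis-element reporters and treated 24 h. Curves fitted bidirectionally relative to DMSO controls.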

Experiment [20] deals with Retinoic acid receptor alpha (Homo sapiens) (UniProt P10276). In words: ATG_DR5_RAR_CIS: Attagene CIS-FACTORIAL HepG2 Assay for human Retinoic Acid Receptor Alpha (RARE), DR5 submotif (AID 2282934). Particulars: HepG2 Attagene cis-factorial RARE DR5 reporter, mRNA; actives raise or lower the signal. The essentials: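 Reporter transcripts from a DR5-regulated unit, measured via RT-PCR plus capillary electrophoresis, reflect endogenous RAR activity in transiently transfected human HepG2 liver cells. Exposure lasted 24 h; gain or loss of signal scored against DMSO.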
Chain of Retinoic acid receptor alpha (Homo sapiens) (P10276 whole entry, looked up): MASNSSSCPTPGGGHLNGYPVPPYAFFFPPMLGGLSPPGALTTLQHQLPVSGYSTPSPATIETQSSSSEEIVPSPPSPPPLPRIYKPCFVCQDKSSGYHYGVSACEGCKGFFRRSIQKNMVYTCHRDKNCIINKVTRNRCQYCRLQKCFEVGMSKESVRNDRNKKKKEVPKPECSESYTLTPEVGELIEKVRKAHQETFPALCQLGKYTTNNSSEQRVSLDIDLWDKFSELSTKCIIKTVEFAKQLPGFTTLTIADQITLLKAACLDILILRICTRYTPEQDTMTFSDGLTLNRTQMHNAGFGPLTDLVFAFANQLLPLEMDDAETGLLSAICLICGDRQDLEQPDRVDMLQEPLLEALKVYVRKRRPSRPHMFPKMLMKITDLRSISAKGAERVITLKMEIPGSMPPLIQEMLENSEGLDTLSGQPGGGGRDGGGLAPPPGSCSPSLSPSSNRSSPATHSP

Experimental findings from PubChem BioAssay (EPA / NIEHS) are described below.

The source made the active and inactive calls. Rule for the calls: active = hit-call score of the fitted dose curve at least 0.9, where 1 is the maximum; inactive = score below 0.9.

Chain of Hepatocyte nuclear factor 3-beta (Homo sapiens) (Q9Y261 whole entry, looked up): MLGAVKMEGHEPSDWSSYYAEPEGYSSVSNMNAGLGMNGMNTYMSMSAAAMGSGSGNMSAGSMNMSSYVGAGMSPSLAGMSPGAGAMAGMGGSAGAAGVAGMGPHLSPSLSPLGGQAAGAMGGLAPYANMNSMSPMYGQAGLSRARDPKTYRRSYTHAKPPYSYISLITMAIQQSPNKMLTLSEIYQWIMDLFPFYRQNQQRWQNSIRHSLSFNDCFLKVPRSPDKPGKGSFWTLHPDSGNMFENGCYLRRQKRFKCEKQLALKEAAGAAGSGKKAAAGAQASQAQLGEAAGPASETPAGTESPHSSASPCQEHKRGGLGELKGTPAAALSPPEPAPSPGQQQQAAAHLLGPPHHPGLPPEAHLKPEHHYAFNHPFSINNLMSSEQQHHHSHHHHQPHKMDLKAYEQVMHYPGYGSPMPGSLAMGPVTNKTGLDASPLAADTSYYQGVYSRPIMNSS
Chain of Transcription factor E2F1 (Homo sapiens) (Q01094 whole entry, looked up): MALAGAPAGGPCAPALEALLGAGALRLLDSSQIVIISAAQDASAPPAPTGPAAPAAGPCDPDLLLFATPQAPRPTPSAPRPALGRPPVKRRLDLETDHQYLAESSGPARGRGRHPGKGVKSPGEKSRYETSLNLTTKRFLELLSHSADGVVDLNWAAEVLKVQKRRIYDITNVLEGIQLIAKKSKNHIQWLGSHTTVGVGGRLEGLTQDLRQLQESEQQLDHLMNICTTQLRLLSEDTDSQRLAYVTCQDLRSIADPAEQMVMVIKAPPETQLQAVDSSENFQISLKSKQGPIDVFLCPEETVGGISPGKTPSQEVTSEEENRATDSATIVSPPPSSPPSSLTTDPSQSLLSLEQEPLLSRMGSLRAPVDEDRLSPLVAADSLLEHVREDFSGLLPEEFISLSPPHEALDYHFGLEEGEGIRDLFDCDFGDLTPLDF
Chain of Aryl hydrocarbon receptor (Homo sapiens) (P35869 whole entry, looked up): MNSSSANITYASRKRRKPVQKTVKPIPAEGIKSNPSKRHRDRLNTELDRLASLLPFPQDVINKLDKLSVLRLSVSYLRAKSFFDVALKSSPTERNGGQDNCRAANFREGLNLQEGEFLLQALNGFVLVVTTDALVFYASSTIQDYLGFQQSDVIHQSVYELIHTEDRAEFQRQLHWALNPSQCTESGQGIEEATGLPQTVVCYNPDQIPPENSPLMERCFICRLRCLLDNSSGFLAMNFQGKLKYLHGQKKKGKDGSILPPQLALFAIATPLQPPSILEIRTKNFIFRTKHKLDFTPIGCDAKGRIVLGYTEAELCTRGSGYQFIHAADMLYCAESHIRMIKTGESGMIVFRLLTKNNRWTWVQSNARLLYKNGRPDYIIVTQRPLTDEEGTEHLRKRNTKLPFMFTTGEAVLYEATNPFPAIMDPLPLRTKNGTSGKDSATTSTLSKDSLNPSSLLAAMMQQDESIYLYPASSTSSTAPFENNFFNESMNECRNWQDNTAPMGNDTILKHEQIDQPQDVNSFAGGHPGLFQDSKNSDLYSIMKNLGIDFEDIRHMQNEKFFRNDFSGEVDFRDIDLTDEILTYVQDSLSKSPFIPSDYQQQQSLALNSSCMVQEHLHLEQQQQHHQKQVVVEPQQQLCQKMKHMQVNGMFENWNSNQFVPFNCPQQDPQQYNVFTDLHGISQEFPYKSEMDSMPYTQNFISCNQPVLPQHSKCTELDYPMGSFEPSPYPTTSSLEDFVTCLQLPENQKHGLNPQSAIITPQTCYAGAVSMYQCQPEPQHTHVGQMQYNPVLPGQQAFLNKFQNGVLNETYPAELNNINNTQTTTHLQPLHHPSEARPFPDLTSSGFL

For the compound `O=C1c2cccc(O)c2C(=O)c2c(O)cc(CO)cc21`, the compound was classed as inactive in [1], in experiment [2], in experiment [4], in experiment [6], in experiment [7] and in experiment [8]. The result in experiment [9], in experiment [10], in experiment [11], in [13], in experiment [14] and in [15] was inactive. The call in experiment [16] and in experiment [17] was inactive. Also, the AC50 (in general, the midpoint of the concentration-response curve, whichever way the signal moves) in [3] was 11.3 µM (active); in experiment [5] it was 32.5 µM (active); in experiment [12], 4.22 µM (active).

In the case of `OC1CCCC1`, the result in experiment [1], in experiment [2], in [3], in experiment [18], in [5] and in experiment [6] was inactive. In addition, the outcome in experiment [7], in [8], in experiment [19], in experiment [9], in [10] and in experiment [11] was inactive. In addition, the outcome in experiment [12], in experiment [13], in experiment [14], in [15], in [16] and in [17] was inactive.

Regarding `CC(=O)OC1C2(C)CCC(C2)C1(C)C` (stereo not given), the outcome in experiment [1], in experiment [2], in [3], in [4], in [5] and in [6] was inactive. Also, the compound was classed as inactive in experiment [7], in experiment [8], in experiment [19], in experiment [9], in experiment [10] and in [11]. Besides, the compound was called inactive in experiment [12], in [14], in experiment [15] and in experiment [17].

`CC1=CC[C@H]2C[C@@H]1C2(C)C`: the compound was called inactive in [1], in [2], in experiment [3], in experiment [4], in experiment [5] and in [20]. Also, the compound was called inactive in experiment [8], in experiment [19], in experiment [9], in experiment [10], in experiment [11] and in experiment [12]. Besides, the compound was classed as inactive in experiment [13], in experiment [14], in experiment [15], in experiment [16] and in experiment [17].

Regarding `C=CCCCCCCCCC(=O)OCCCC`, the compound was called inactive in experiment [1], in experiment [2], in experiment [3], in experiment [18], in [5] and in [6]. In addition, the compound was classed as inactive in experiment [7], in [20], in [8], in experiment [19], in experiment [9] and in [10]. Also, the compound was called inactive in experiment [11], in experiment [12], in [13], in experiment [14], in experiment [15] and in experiment [17].

Turning to `CC(=O)Oc1ccc(C(C)=O)cc1`, the compound was classed as inactive in experiment [1], in experiment [2], in [3], in [4], in [5] and in experiment [6]. The compound was classed as inactive in experiment [7], in experiment [8], in [9], in experiment [10], in [11] and in [12]. The call in [14], in experiment [15], in experiment [16] and in experiment [17] was inactive.

Turning to `O=c1[nH]c(=O)c2[nH]c(=O)[nH]c2[nH]1`, the call in experiment [1], in experiment [2], in experiment [3], in [18], in experiment [5] and in experiment [6] was inactive. For the same compound, the outcome in experiment [20], in experiment [8], in [19], in experiment [9], in experiment [11] and in [12] was inactive. The call in [14], in experiment [15], in experiment [16] and in experiment [17] was inactive.

As to `Cc1cc(C)c(C)cc1C`, the compound was called inactive in experiment [1], in experiment [2], in experiment [3], in experiment [18], in experiment [5] and in experiment [6]. Also, the result in [20], in [8], in experiment [19], in experiment [9], in experiment [10] and in [11] was inactive. Moreover, the outcome in [12], in experiment [13], in experiment [14], in experiment [16] and in experiment [17] was inactive.
